Cycloheximide cs – affects cycloheximide protein synthesis inhibition readout, counter-screen | max response, % | AID 2314 | cell reporter, cycloheximide protein synthesis inhibition counterscreen | actives 12% (n = 300,000); in the data active means max response mostly above about 13%, no sharp cut-off; inactive means mostly below about 14%; further: read at 38.3 µM for the half of the compounds with a filed dose; 0% is about no effect
LASV entry inh – blocks Lassa virus binding to or entry into cells | Lassa virus pseudotype entry inhibition, cell reporter | Potency, µM (titrated, usually from 37.9 µM), for inactives: at the highest dose activity change, negative = inhibition, actives largely listed as inhibitors | actives 1.2% (n = 300,000); calls by dose curve; tested in HEK293 cells; further: potency means the concentration at half of the fitted maximal effect; on the % scale 0 is the no-effect control and ±100 the full control effect; nearly all actives have a fitted effect of over 50% in size
MARV entry inh – inhibitors of Marburg virus binding or cell entry; Potency, µM (titrated, usually from 37.8 µM), for the others: top-dose activity change, negative = inhibition, most hits filed as inhibitors; actives 1.8% (n = 300,000); Marburg virus pseudotyped entry inhibition, cell reporter; calls by dose curve; tested in HEK293 cells; further: potency means the concentration at half of the fitted maximal effect; on the % scale 0 is the no-effect control and ±100 the full control effect
Shiga inhibitor – inhibitors of Shiga toxin in Vero cells | actives 9.2% (n = 290,000) | Vero cells, Shiga toxin protein synthesis inhibition reporter | inhibition, % at 38.7 µM; in the data active means inhibition mostly above about 28%, no sharp cut-off; inactive means mostly below about 43%; further: 0% is about no effect
AMA1 RON2 block – disrupts binding of P. falciparum AMA1 to RON2. actives 0.2% (n = 360,000). AID 720542. AlphaScreen AMA1-biotinylated RON2 peptide binding. Potency, µM (top dose mostly 58.2 µM), for the others: at the highest dose activity change, negative = inhibition, most hits filed as inhibitors; active means well fitted inhibition curve with a large enough effect; inconclusive means small, poorly fitted or top-dose-only effect; inactive means no such curve, though single readings can be large or run the other way;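 further: potency means the concentration at half of the fitted maximal effect; 0% = vehicle wells and -100% = peptide control; nearly all actives have a fitted effect of over 45% in size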
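AMA1 (3D7) with his tag at 25 nM final met compounds first, then biotinylated RON2 peptide at 25 nM; detection used donor plus acceptor beads, 10 µg/mL apiece, read by AlphaScreen after 30 min at room temperature.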
An asterisk follows results filed as active; ? = inconclusive; . = no result given; [ ] = remark or other dose. Shown is part of a subset that was picked to be rich in hits.

SMILES	Cycloheximide cs	LASV entry inh	MARV entry inh	Shiga inhibitor	AMA1 RON2 block
O=C(Nc1ccc(F)cc1)c1cc2cc(Cl)ccc2[nH]1	16*	.	.	32*	6%
O=C(NC1CCCCCCC1)c1ccccc1O	31*	8%	?	75*	1%
CC(=O)Nc1ccc(S(=O)(=O)N(C)CC(=O)OCC(=O)Nc2cc(C)on2)cc1	.	.	.	.	4%
CC1CCCN(CCOc2cccc(Oc3ccccc3)c2)C1 (centres undefined)	-4	.	.	.	?
Cc1cc(Cl)cc(Cl)c1OCCN1CCCC1	-2	.	.	-11	-18%
COc1ccccc1-n1nnnc1SCc1ccccc1	-2	?	-6%	5	27%
CC1CCC(NC(=S)NCCN(C)C)CC1 (centres undefined)	23*	-25%	?	45*	5%
c1ccc(-c2n[nH]c3c2CCC3)cc1	-1	-2%	?	-25	5%
CCCCC(=O)Nc1ccc2oc(-c3cccnc3)nc2c1	31*	?	9%	60*	1%
CN1C(=O)CSc2ccc(NC(=O)Nc3ccccn3)cc21	50*	?	?	39	-6%
Cc1[nH]c2ccccc2c1/C=N/NC(=O)c1cccs1	51*	12%	8%	100	31%
Cc1cccc(NC(=O)CSc2nc(C3CC3)nc3ccccc23)c1	-4	-10%[46.1 µM]	-28%[46.1 µM]	-11	?
CCOC(=O)c1c2c(n(C3CCCCC3)c1CN(C)C)CC(Br)=C(OC)C2	.	.	10µM*	.	.
N/C(CS(=O)(=O)c1ccccc1)=N\OC(=O)c1ccc(F)cc1	28*	29%[46.1 µM]	?	109*	-1%
Cc1ccc(N(CC(=O)NCCc2ccc(F)cc2)S(=O)(=O)c2ccc(Cl)c([N+](=O)[O-])c2)c(C)c1	-8	23µM*	?	-10	-7%
Cc1ccc(OC(C)C(=O)Nc2ccccc2C(=O)N2CCN(C)CC2)cc1 (centres undefined)	-3	-15%	8%	-19	-15%
COC(=O)N1CCN(c2ccc(Cl)c(Cl)c2)CC1	6	?	?	-8	-6%
C[C@@H](CO)NC(=O)c1ccc2c3n(nc2c1)-c1ccc(Cl)cc1CO3	33*	.	.	55*	-8%
N#Cc1cc2c(nc1SCC(=O)O)CCCC2	3	6%	4%	-19	4%
Cc1n[nH]c(C)c1CCOc1ccc(C(C)C)cc1	32	3%	?	49*	-7%
O=C(NCc1ccccc1)c1ccc(-c2ccccc2F)o1	52*	?	?	41*	-3%
COc1ccc(C(=O)Nc2cccc(C(=O)N3CCCCC3)c2)cc1	13	-3%	27%	33	0%
NC(=O)[C@@H]1CCCN1C(=O)c1ccc2oc(CCc3ccccc3)nc2c1	43*	-1%	13%	40*	-1%
Cc1csc(NC(=O)CSc2nc(=O)n(CCN(C)C)c3c2CCCC3)n1	.	-11%[46.1 µM]	-25%	.	-1%
CC(C)(C)NC(=O)CN(Cc1ccc2c(c1)OCO2)C(=O)CCC(=O)Nc1nccs1	15*	-19%	13%[46.1 µM]	38	-4%
SMILES	Cycloheximide cs	LASV entry inh	MARV entry inh	Shiga inhibitor	AMA1 RON2 block
COc1ccc(NS(=O)(=O)c2cc(C(=O)N(C)CCc3ccccn3)ccc2Cl)cc1	.	.	.	.	5%
O=C(NCCN1CCOCC1)c1cc(-c2cccs2)on1	20*	37%[14.3 µM]	0%	57*	6%
COc1ccc(NC(=O)Nc2cccc3ccccc23)cc1S(N)(=O)=O	-3	4µM*	10%[46.1 µM]	-9	2%
COc1ccc(N2Cc3ccccc3C2=O)cc1	35*	?	?	.	17%
COc1ccc(NC(=O)COc2ccc(-c3nn(C)c(=O)c4ccccc34)cc2)cc1	-2	-6%[46.1 µM]	?	-10	-1%
Cc1cccc(NNC(=O)C(=O)NNc2cccc(C)c2)c1	14	.	.	24	?
COc1ccccc1C(=O)N/C(=C\c1cn(S(=O)(=O)N(C)C)c2ccccc12)C(=O)N1CCN(C)CC1	.	.	.	.	0%
O=C(N/N=C/c1ccccc1)c1[nH]c2ccc(Br)cc2c1-c1ccccc1	0	?	?	-10	6%
CCN1/C(=C/c2ccc3ccccc3[n+]2CC)C=Cc2ccccc21	-6	5.6µM*	3.5µM*	-12	?
COc1ccccc1-n1cc([C@@H]2C[C@H]3CN(c4ccccc4)C(=O)[C@]34CCCN24)cn1	-2	?	10µM*	-3	-9%
COc1ccc(N2c3ccccc3CN(Cc3ccccc3)[C@@H](C)[C@H]2Cc2cccnc2)cc1	.	.	.	.	14µM*
COC(=O)c1cc(C(=O)c2ccc(C(C)(C)C)cc2)c[nH]1	32*	?	-27%[46.1 µM]	97*	-1%
O=C(OCc1cn([C@H]2CN(C(=O)c3cccs3)[C@@H](c3ccc(Cl)cc3)C[C@H]2O)nn1)c1ccccc1	.	7%[46.1 µM]	.	.	.

Source: PubChem (National Center for Advancing Translational Sciences (NCATS))
